SMN2 splice enh – enhancers of SMN2 splice variant expression; HEK293 SMN2-luciferase splicing reporter, luminescence, 30-36 h; Potency, µM (highest dose often 46.1 µM), for inactives: top-dose activity change, positive = activation, usual class: activators; 210,000 tested, 2.8% active; further: % of control where 0% means no effect; nearly all actives have a fitted effect of over 55% in size
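HEK293 cells carry an SMN2 minigene-luciferase reporter in which exon 7 inclusion puts luciferase in frame. Cells were seeded at 2000 cells/well, attached for 10-12 hours, then exposed to compounds for 30-36 hours at 37C before ONE-Glo luminescence.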
ELG1 genotox – genotoxicity induction in ELG1-luciferase HEK293T cells | HEK293T ELG1-luciferase reporter, luminescence, 16 h | 330,000 tested, 1.3% active | Potency, µM (highest dose often 46 µM), without a hit: top-dose activity change, positive = activation, actives largely listed as activators; further: % of control where 0% means no effect; nearly all actives have a fitted effect of over 60% in size
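HEK293T cells expressing luciferase-tagged ELG1 were exposed to compound or DMSO vehicle for 16 hr at 37 °C and 5% CO2. Luciferase activity was then measured with ONE-Glo after 30 min at room temperature.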
Rab9 promoter act – activators of Rab9 promoter. Huh7 Rab9 promoter-luciferase reporter, luminescence, 24 h. Potency, µM (series often up to 9.22 µM), for inactives: at the highest dose activation, negative = inhibition, hits mostly activators. 320,000 tested, 2.8% active. AID 485297; further: % of control where 0% means no effect; nearly all actives have a fitted effect of over 60% in size
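Measured in stably transfected Huh7 cells bearing a Rab9 promoter–luciferase construct: 24 h compound treatment at 37 °C, followed by luminescence detection.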
NPC1 prom act – activates the NPC1 promoter; Huh7 NPC1 promoter luciferase reporter, 24 h; Potency, µM (highest dose often 9.22 µM), without a hit: at the top dose activation, most hits filed as activators; 320,000 tested, 2.4% active; AID 485313; further: % of control where 0% means no effect; nearly all actives have a fitted effect of over 60% in size
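Huh7 cells stably carrying NPC1 promoter–luciferase, plated in Opti-MEM with 10% FBS for 2 h, were exposed to compound in DMSO for 24 h at 37 °C; luciferase reagent was added for 10 min and luminescence read.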
FLuc modulator – inhibits or activates purified firefly luciferase, miR-21 counter-screen; purified FLuc, Km substrates, luminescence inhibition; Potency, µM (doses to about 57.5 µM), inactives show at the top dose activity change, negative = inhibition, most hits filed as inhibitors; 360,000 tested, 6.9% active; P08659;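 further: plate controls were vehicle for no effect and reference inhibitor for full effect; nearly all actives have a fitted effect of over 55% in size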
Target sequence (P08659 whole entry, looked up): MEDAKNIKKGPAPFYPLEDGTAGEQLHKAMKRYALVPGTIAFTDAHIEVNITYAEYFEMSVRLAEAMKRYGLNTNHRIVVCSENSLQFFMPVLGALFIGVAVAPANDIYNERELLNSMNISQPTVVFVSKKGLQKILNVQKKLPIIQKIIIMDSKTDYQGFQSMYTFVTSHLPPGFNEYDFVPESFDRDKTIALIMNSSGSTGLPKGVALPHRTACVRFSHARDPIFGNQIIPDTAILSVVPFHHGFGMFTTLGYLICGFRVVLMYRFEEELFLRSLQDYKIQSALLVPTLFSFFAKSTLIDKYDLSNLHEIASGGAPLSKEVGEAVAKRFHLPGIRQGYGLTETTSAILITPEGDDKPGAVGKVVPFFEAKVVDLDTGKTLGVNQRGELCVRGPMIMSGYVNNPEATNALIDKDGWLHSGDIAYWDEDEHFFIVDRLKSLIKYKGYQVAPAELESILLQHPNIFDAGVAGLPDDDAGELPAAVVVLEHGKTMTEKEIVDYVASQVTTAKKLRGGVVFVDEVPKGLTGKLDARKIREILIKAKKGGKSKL
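Biochemical qHTS of compounds, final roughly 60 µM downward over six points, against 10 nM purified firefly luciferase using Km concentrations of substrates (10 uM D-luciferin, 10 uM ATP) in Tris acetate pH 7.5 buffer; luminescence output.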
p53 reactivation – restores transcriptional activity of mutant p53. H1299 p53-A138V BP100-luciferase reporter, luminescence, 24 h. 320,000 tested, 0.063% active. Potency, µM (series often up to 92.2 µM), for inactives: at the top dose activity change, positive = activation, hits mostly activators; further: % of control where 0% means no effect; nearly all actives have a fitted effect of over 45% in size
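p53-null H1299 cells stably carrying temperature-sensitive p53-A138V and a BP100-luciferase reporter were pinned with compounds (4-point, 1:5 series) and held 24 hrs at 37 deg C. Luminescence was read 10 min after detection reagent.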
An asterisk follows results filed as active; [ ] = another dose, or the depositor's remark. A selection: hits, their analogues and other compounds. The true share with any hit is near 7.3%. The call rests on the fitted dose curve; in most records, active means well fitted curve in the direction sought with a large enough effect; inconclusive means small, poorly fitted or top-dose-only effect, or another doubt; inactive means no such curve, though single readings can be large; an effect the other way counts as inactive or inconclusive. Potency means the concentration at half of the fitted maximal effect.

COc1cccc(C(=O)Nc2c3c(nc4c2CCC4)CCCC3)c1 was read as SMN2 splice enh -1%, ELG1 genotox -1%, Rab9 promoter act -3%, NPC1 prom act -1%, FLuc modulator -2% and p53 reactivation -2%.
COc1ccc(C2c3c(n(C)c4ccccc34)C(=O)N2CC(=O)Nc2cccc(Cl)c2)cc1 (configuration not stated) was read as FLuc modulator -12%.
CSc1ncccc1C(=O)OCC(=O)c1ccc(Br)s1 was read as SMN2 splice enh 2%, ELG1 genotox -2%, Rab9 promoter act 9%, NPC1 prom act 0%, FLuc modulator 12µM* and p53 reactivation 5%.
COc1ccccc1C(=O)NNC(=O)c1cccc([N+](=O)[O-])c1 was read as SMN2 splice enh inconclusive, ELG1 genotox inconclusive, Rab9 promoter act inconclusive, NPC1 prom act 11%, FLuc modulator 19µM* and p53 reactivation 0%.
`O=C(Nc1nc(-c2cccs2)cs1)c1ccc(Cl)s1` gave SMN2 splice enh -94%, ELG1 genotox inconclusive, Rab9 promoter act 23%, NPC1 prom act 25%, FLuc modulator 13µM* and p53 reactivation inconclusive.
For C/C(=C\C(=O)c1ccc(F)cc1)Nc1ccc(N2CCOCC2)cc1 the results were SMN2 splice enh -25%, ELG1 genotox 15%, Rab9 promoter act -10%, NPC1 prom act 1%, FLuc modulator 1% and p53 reactivation -4%.
For COc1ccc(-c2[nH]c(-c3ccccc3)nc2SCC(=O)Nc2ccc3c(c2)OCO3)cc1 the results were SMN2 splice enh 1% and FLuc modulator -17%.
`CC(C)CCNC(=O)c1ccc2c(c1)N(Cc1ccccc1F)C(=O)c1ccccc1S2(=O)=O` gave SMN2 splice enh 3% and FLuc modulator 4%.
O=C(CSc1ccc(-c2ccccc2)nn1)c1cccs1 was read as SMN2 splice enh 18µM*, ELG1 genotox inconclusive, Rab9 promoter act inconclusive, NPC1 prom act inconclusive, FLuc modulator inconclusive and p53 reactivation 1%.
Screening COCCn1c(=NC(=O)c2ccc3c(c2)OCCO3)sc2cc(C(=O)OC)ccc21 returned FLuc modulator 2%.
For CCCCc1nc2cc(C(=O)N3CCCC3)ccc2o1 the results were ELG1 genotox inconclusive, Rab9 promoter act 2.8µM*, NPC1 prom act inconclusive, FLuc modulator inconclusive and p53 reactivation 10%.
For CCCNC(=O)c1ccc(COc2ccc(C)cc2)o1 the results were ELG1 genotox 1%, Rab9 promoter act -2%, NPC1 prom act 2%, FLuc modulator -11% and p53 reactivation 1%.
Screening COc1ccc2oc(=O)c(C(=O)Nc3ccccc3O)cc2c1 returned ELG1 genotox 0.65µM*, Rab9 promoter act 0.4µM*, NPC1 prom act 1µM*, FLuc modulator 0.6µM* and p53 reactivation 7%.
CCCCOC(=O)c1ccc(NC(=O)c2cc(Cl)c(Cl)cc2C(=O)O)cc1 was read as ELG1 genotox 4%, Rab9 promoter act -7%, NPC1 prom act 0%, FLuc modulator 21µM* and p53 reactivation 4%.
For O=C(CCc1ccccc1)Nc1cc2c(cc1Cl)OCCO2 the results were SMN2 splice enh 13µM*, ELG1 genotox inconclusive, Rab9 promoter act 3.2µM*, NPC1 prom act 3.5µM*, FLuc modulator 11µM* and p53 reactivation inconclusive.
For Cn1c(NNC(=O)c2ccc(C(C)(C)C)cc2)cc(=O)n(C)c1=O the results were SMN2 splice enh 13%, ELG1 genotox 4%, Rab9 promoter act -1%, NPC1 prom act -2%, FLuc modulator -14% and p53 reactivation 6%.
For CCCc1nn(C)c(C(=O)Nc2cccc(C)c2)c1Cl the results were SMN2 splice enh 19%, ELG1 genotox inconclusive, Rab9 promoter act inconclusive, NPC1 prom act inconclusive, FLuc modulator 17µM* and p53 reactivation inconclusive.
